GRIN3A LBD mod: binders of NR3A ligand-binding domain, primary screen, biophysical, differential scanning fluorimetry, uHTS | Glutamate receptor ionotropic, NMDA 3A (GRIN3A) ligand-binding domain | NR3A LBD differential scanning fluorimetry, Tm shift; 0% = protein alone, 100% = glycine-bound protein | Tm shift relative to glycine control, % at 25 µM | 340,000 tested, 2.5% active | AID 1259313, 2017;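 active means melting temperature shift of at least 10% of the positive control shift, at one fixed dose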
sPLA2-III inh: human group III sPLA2 inhibitors, primary screen, biochemical, QFRET, BODIPY PC-A2 liposome substrate; inhibition, % at 12.2 µM; QFRET BODIPY PC-A2 liposome hydrolysis, fluorescence; Group 3 secretory phospholipase A2 (Homo sapiens), Q9NZ20; AID 743126, 2013; 370,000 tested, 0.56% active;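 active means inhibition above mean plus 3 SD of compounds lying within the high and low control bounds, cut at about 19% in these data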;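 further: 0% = median of test compound wells and 100% = no enzyme DMSO wells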
Target sequence (Q9NZ20 whole entry, looked up): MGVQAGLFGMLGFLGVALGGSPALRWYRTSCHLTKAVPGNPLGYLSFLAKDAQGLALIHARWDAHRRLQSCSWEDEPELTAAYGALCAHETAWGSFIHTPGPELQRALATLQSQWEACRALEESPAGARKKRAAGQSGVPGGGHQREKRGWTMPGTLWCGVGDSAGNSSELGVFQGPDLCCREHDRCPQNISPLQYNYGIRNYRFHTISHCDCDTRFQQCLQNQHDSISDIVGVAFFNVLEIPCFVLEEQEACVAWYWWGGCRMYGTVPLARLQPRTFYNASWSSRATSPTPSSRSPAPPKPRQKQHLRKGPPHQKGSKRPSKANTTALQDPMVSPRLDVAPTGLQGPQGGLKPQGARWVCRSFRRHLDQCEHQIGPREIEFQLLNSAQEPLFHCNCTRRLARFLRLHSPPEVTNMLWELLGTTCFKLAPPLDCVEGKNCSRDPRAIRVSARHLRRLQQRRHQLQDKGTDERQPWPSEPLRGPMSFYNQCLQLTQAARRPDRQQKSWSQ
SUMO HTRF inh: inhibitors of in vitro SUMOylation cascade, primary screen, biochemical, HTRF, uHTS | inhibition, % at 35 µM | SUMO-conjugating enzyme UBC9 (Homo sapiens), P63279 | 290,000 tested, 0.36% active | HTRF SUMOylation assay, SAE1/SAE2 + UBC9; in the data active means inhibition above about 50%, passing the limit was not always enough; inconclusive means no clear call, values can overlap the other calls
UBC13 inh: UBC13 polyubiquitin chain formation inhibitors, primary screen, biochemical, TR-FRET, uHTS. AID 485273, 2010. Ubiquitin-conjugating enzyme E2 N (Homo sapiens), P61088. inhibition, % at 20 µM. 330,000 tested, 0.47% active; in the data active means inhibition above about 45%, passing the limit was not always enough; inconclusive means no clear call, values can overlap the other calls
Casp3 UBC13 ctr: CASP3 inhibitor validation, counterassay for project on UBE2N polyubiquitination blockers, biochemical, one dose. shares compounds with UBC13 inh. Recombinant caspase-3, Caspase-Glo 3/7 luminescence, 60 min. inhibition, % at 20 µM. 1,400 tested, 4% active. AID 488856, 2010;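 active means mean inhibition across replicates above about 26%, limit read from the data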;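 further: plate controls were DMSO with caspase-3 for no effect and DMSO wells lacking enzyme for full effect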
UBC13 confirm: UBC13 polyubiquitination inhibitors, single-point retest, confirmation, biochemical, TR-FRET, single concentration | inhibition, % at 10 µM | shares compounds with UBC13 inh | 1,400 tested, 68% active; in the data active means inhibition above about 45%; inconclusive means no clear call, values can overlap the other calls
Numbers without * were called inactive; ? = inconclusive; . = no result given. Shown are actives, neighbours in structure and some others; about 3.3% of the full set was active somewhere.

SMILES | GRIN3A LBD mod | sPLA2-III inh | SUMO HTRF inh | UBC13 inh | Casp3 UBC13 ctr | UBC13 confirm
CCOC(=O)[C@@]12CCC3=C1N(CCC3)C(=O)[C@H](CC(=O)NCc1cccc(C(F)(F)F)c1)C2 | . | 6 | . | . | . | .
COc1cc(/C=N/NC(=O)CCN2CCN(C)CC2)cc2c1OCO2 | 11* | 11 | 8 | -3 | . | .
CCOC(=O)c1c(NC(=O)COc2ccccc2C#N)sc2c1CC(C)(C)NC2(C)C | -9 | -8 | -14 | 76* | -3 | 105*
CCN(CC)c1ccc(/C=C2\CCC(/C=N/NC(=O)c3ccc(=O)n(C)c3)=C2N2CCOCC2)cc1 | -4 | 3 | -13 | 53* | 1 | -6
O=[N+]([O-])c1ccc(S(=O)(=O)Nc2ccc(-c3ccc(N4CCOCC4)nn3)cc2)cc1 | -6 | -11 | . | -19 | . | .
Cc1ccc(Nc2nc(=O)c3cc([N+](=O)[O-])ccc3s2)cc1 | 13* | -4 | 54 | -1 | . | .
C[C@H]1[C@@H](OC(=O)NC2CCCCC2)CC[C@@]23CCCN2C(=O)CCC[C@@H]13 | . | 7 | . | . | . | .
Cc1ccc(NC(=O)CN2CCN(c3nc(-c4ccccc4)cs3)CC2)cc1C | . | -4 | . | . | . | .
Cn1c(SCC(=O)NCCc2ccccc2)ncc(C(=O)Nc2ccccc2)c1=O | 4 | 6 | . | 46* | 94* | 40
CC(=O)Nc1cccc(NC(=O)CSc2ncc(C(=O)Nc3ccccc3)c(=O)n2C)c1 | -4 | -11 | . | 82* | 95* | 86*
Nc1nc(N)nc(-c2cc(C(F)(F)F)ccc2Cl)n1 | -1 | 4 | . | 51* | 0 | -1
CCc1ccccc1NC(=O)CSc1ccsc1[N+](=O)[O-] | -1 | 2 | 14 | 5 | . | .
Cc1cc(O)ccc1NC(=S)NC(=O)c1cncc(Br)c1 | 0 | -5 | -12 | 1 | . | .
COC(=O)[C@]12C[C@H](CC(=O)NCc3ccc(C)o3)C(=O)N(Cc3ccc(Cl)cc3Cl)C1=C[C@H](C1CCCC1)O[C@@H]2C | . | -16 | . | . | . | .
Cc1cccc(NC(=O)CSc2nnc(NC(=O)C3CC3)s2)c1C | -1 | 9 | -2 | 0 | . | .
CCCN1CCN(CCCNC(=O)c2cc3c(s2)-c2c(C)cccc2OC3)CC1 | -3 | -4 | 43 | 49* | -1 | 57*
CNC(=O)c1ccsc1NC(=O)C1CCCN1S(=O)(=O)c1cccs1 (stereo not given) | 0 | 9 | . | 46* | 8 | 79*
Cc1nc2ccccc2c2oc(C(=O)N3CCC(N4CCCCC4)CC3)cc12 | 2 | . | 10 | 61* | 0 | 44
CCOC(=O)/C(=C\c1cccc(O)c1)c1nc2sc(C)c(C)c2c(=O)[nH]1 | -1 | -59 | -5 | 67* | -1 | 66*
COc1ccc(/C=C/C(=O)NC(=S)NNC(=O)Cc2cccs2)cc1OC | -5 | 14 | -66 | -32 | . | .
Cc1cc(NC(=O)COC(=O)c2oc3c(ccc4ccccc43)c2C)no1 | 0 | 1 | 22 | -2 | . | .
COc1ccc(OC)c(/C=C/C(=O)OCC(=O)c2c(N)n(C)c(=O)n(C)c2=O)c1 | 3 | 2 | 16 | 46* | -4 | 43
C[C@@H]1O[C@@H](O[C@H]2[C@H](Oc3cc(O)c4c(c3)O[C@H](c3ccc(O)cc3)CC4=O)O[C@H](CO)[C@@H](O)[C@@H]2O)[C@H](O)[C@H](O)[C@H]1O | 2 | 3 | 9 | 95* | -7 | 98*
COc1ccc(C(=O)N[C@H]2CC[C@@]34CCCN3C(=O)CCC[C@H]4[C@H]2C)cc1 | . | -3 | . | . | . | .

High-throughput results from PubChem.
